Sampled rows, rich in hits. Any-hit rate of the full collection: about 1.1%.
NR5A2 inv ag – NR5A2 inverse agonism in reporter assay; HEK293T StAR-luciferase reporter, LRH-1 transfected, 24 h; inhibition, % at 3.6 µM; AID 602396; O00482; 360,000 tested, 0.13% active;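 active = inhibition above the mean inhibition of all tested compounds plus 3 SD, cut at about 73% in these data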;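 also: 0% = DMSO wells and 100% = reporter-only cells lacking LRH-1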
SRC3 inh – inhibitors of human steroid receptor coactivator 3 (SRC3); 360,000 tested, 0.17% active; inhibition, % at 3.6 µM; Q9Y6Q9; HEK293 GAL4-SRC3 luciferase reporter, luminescence;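 active = inhibition above a per-campaign cutoff, the mean of all compounds plus 3 SD, cut at about 60% in these data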;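 also: 0% = DMSO-treated cells and 100% = gossypol-treated cells at 36 µM; higher means less SRC3-driven luciferase light from the GAL4 reporter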
GalR3 antagonist – blocks the human galanin receptor 3. O60755. HEK293 GalR3-CNG cAMP membrane potential fluorescence; galR3 body fused to GalR1 C-terminus. inhibition, % at 3 µM. 360,000 tested, 0.44% active;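 active = inhibition above the screen-wide average plus 3 SD, cut at about 13% in these data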;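 also: forskolin and galanin both at EC90 stimulate the cells; cAMP rise reported by CNG channel membrane potential dye signal; 0% = forskolin plus galanin with DMSO and 100% = forskolin alone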
NR2F2 inh – blocks human COUP-TFII nuclear receptor; 370,000 tested, 0.7% active; inhibition, % at 8.6 µM; P24468; HEK293T NGFI-A luciferase reporter, luminescence; AID 686940;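 active = inhibition above a per-plate cutoff, mean inhibition of test wells between control levels plus 3 SD, cut at about 38% in these data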;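 also: cells cotransfected with COUP-TFII expression vector driving the NGFI-A reporter; 0% = median of COUP-TF2 test wells and 100% = reporter-only cells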
Target sequence (P24468 whole entry, looked up): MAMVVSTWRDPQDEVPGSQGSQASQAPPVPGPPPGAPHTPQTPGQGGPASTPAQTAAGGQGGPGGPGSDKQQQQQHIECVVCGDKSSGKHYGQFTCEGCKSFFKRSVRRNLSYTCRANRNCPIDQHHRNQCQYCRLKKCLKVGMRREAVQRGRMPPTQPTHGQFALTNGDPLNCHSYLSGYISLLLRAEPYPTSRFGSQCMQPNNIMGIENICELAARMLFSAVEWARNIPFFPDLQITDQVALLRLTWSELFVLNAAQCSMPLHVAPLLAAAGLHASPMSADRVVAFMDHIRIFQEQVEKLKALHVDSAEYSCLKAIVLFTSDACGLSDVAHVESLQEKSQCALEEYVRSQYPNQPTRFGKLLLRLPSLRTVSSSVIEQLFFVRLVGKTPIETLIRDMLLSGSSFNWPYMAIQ
NCOA1 inh – human NCOA1 inhibition; Q15788; inhibition, % at 3.6 µM; HEK293 GAL4-SRC1 luciferase reporter, luminescence; 360,000 tested, 0.12% active; AID 588354;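 active = inhibition above the campaign mean plus 3 SD, with each screening campaign given its own cutoff, cut at about 60% in these data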;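 also: 0% = DMSO treated cells and 100% = gossypol at 36 µM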
SRC2 inh – inhibits human steroid receptor coactivator 2. Q15596. inhibition, % at 9 µM. 370,000 tested, 0.17% active. HEK293 GAL4-SRC2 luciferase reporter, luminescence;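 active = inhibition above the mean inhibition of all tested compounds plus 3 SD, set per campaign, cut at about 52% in these data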;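 also: 0% = DMSO treated cells and 100% = cells given Gossypol at 36 µM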
Gal4-VP16 ctr – inhibits VP16 reporter, flagging COUP-TFII antagonist hits; shares compounds with NR2F2 inh; HEK293 Gal4-VP16 luciferase reporter, luminescence; inhibition, % at 8.5 µM; 2,500 tested, 25% active; AID 687007; in the data active = inhibition above about 13%
COUP-TFII conf – confirmation of human COUP-TFII (NR2F2) inhibitors | AID 687008 | shares compounds with NR2F2 inh | inhibition, % at 8.5 µM | HEK293 NGFI-A luciferase reporter, luminescence | 2,500 tested, 45% active;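 active = mean inhibition over three repeats above a set limit taken from the earlier primary screen, cut at about 38% in these data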;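 also: 100% = cells given the luciferase reporter alone without the COUP-TF2 vector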
* marks the source's active call; other numbers are inactive results; x = no result shown.

SMILES	NR5A2 inv ag	SRC3 inh	GalR3 antagonist	NR2F2 inh	NCOA1 inh	SRC2 inh	Gal4-VP16 ctr	COUP-TFII conf
Cc1ccc(CSc2nnc(-c3n[nH]c4c3CCC4)n2N)cc1	x	x	x	3.6	x	-21.3	x	x
C=Cc1ccc(Cn2c(C)c(C(=O)NCc3ccc(Cl)c(Cl)c3)sc2=O)cc1	-4.7	-8.5	2.7	-10.1	-0.6	-54.0	x	x
Nc1ccc(-c2nc3cc(N)ccc3o2)cc1	-107.6	-66.2	-7.9	-42.0	-77.7	-34.1	x	x
O=[N+]([O-])c1ccc(N2CCN(c3ccc([N+](=O)[O-])cc3CO)CC2)c(CO)c1	22.7	-14.4	-14.0	60.3*	19.1	16.0	1.2	20.8
O=S1(=O)c2ccc(N3CCCC3)cc2Oc2ccccc2CN1Cc1cn(Cc2ccccc2C(F)(F)F)nn1	x	x	x	-11.0	x	12.9	x	x
COCCNC(=O)CCc1nnc(Cc2ccc(-c3ccccc3)cc2)o1	-9.4	14.4	9.0	-10.4	-1.1	7.7	x	x
CCOC(=O)C1(Cc2ccccc2)CCN(Cc2ccnc3ccccc23)CC1	x	x	x	47.0*	x	35.5	4.3	38.5*
Nc1ccc2nc(SCC(=O)N3CCOCC3)sc2c1	-9.5	-5.9	-0.2	-16.9	-14.0	-66.0	x	x
COc1ccc(-c2c[n+](CC(=O)OC3CC(C)CCC3C(C)C)c3n2CCC3)cc1 (stereo not drawn)	45.1	56.7	-0.1	64.0*	9.8	5.3	5.7	19.4
Cc1c(C(=O)NCc2ccc(Cl)c(Cl)c2)sc(=O)n1Cc1ccc(C(=O)N(C)C)cc1	31.7	21.6	0.8	49.5*	-4.1	-4.6	0.6	4.2
CN1C(=O)C2(C(C#N)=C(N)N(c3cc(Cl)cc(Cl)c3)C3=C2C(=O)CCC3)c2ccccc21 (stereo not drawn)	8.9	32.8	-4.3	42.7*	6.1	6.5	-16.2	26.5
CCc1cc(-c2nnn(CCC3COCCO3)c2CC)ccc1-c1cn(Cc2ccccc2)nn1 (stereo not drawn)	31.1	-2.2	-3.7	66.2*	8.6	25.8	-19.5	34.0
Cc1c(C(=O)NCc2cccc(Cl)c2)sc(=O)n1Cc1ccc(C(=O)N(C)C)cc1	-20.7	4.0	-1.3	27.0	-5.7	7.3	x	x
Cc1cc(/C=N/Nc2ncnc(N)c2[N+](=O)[O-])c(C)n1-c1ccccc1	10.8	45.8	-1.9	51.6*	42.3	43.1	43.7*	77.8*
O=C(Nc1nncs1)c1cc2c(s1)CCC2	-68.1	-54.8	-9.1	-36.8	-99.2	-81.3	x	x
Cc1cccc(C)c1NC(=O)COn1nnc2ccc(C(F)(F)F)cc21	-34.5	2.4	-1.6	-8.1	11.4	-1.8	x	x
COc1ccc(Br)cc1C(C[N+](=O)[O-])c1c(N)n(C)c(=O)n(C)c1=O (stereo not drawn)	27.5	-3.0	2.8	40.7*	-25.8	-27.6	7.4	23.5
Cc1ccc(C(=O)O/N=C(\N)c2ccccn2)cc1	-15.9	-62.5	2.2	56.7*	-22.3	56.7*	-157.2	-110.0
CC(C)CNS(=O)(=O)c1ccc(CCC(=O)N2CCN(Cc3ccccc3)CC2)cc1	8.6	7.4	-6.6	-11.3	2.2	-2.5	x	x
COc1c(C(CC(C)C)OC(C)=O)ccc2c1C(=O)OCc1cc(C)cc(O)c1O2 (stereo not drawn)	11.8	15.9	-0.7	49.4*	12.4	11.5	0.4	7.8
Cc1cc(OCC(=O)Nc2cccc(S(=O)(=O)N3CCCCC3)c2)ccc1Cl	2.7	-2.5	-4.2	6.5	-9.8	5.8	x	x
N#Cc1c(N)nc2c3c(sc(=N)c2c1N)NC(=O)CC3c1c(F)cccc1Cl (stereo not drawn)	5.9	-9.1	-3.6	7.8	2.5	0.6	x	x
CC1CCc2nc(NC(=O)C3COc4ccccc4O3)sc2C1 (stereo not drawn)	28.9	33.8	x	63.6*	52.6	40.7	18.2*	56.7*
CCN(CC)c1ccc(NS(=O)(=O)c2cn(C)c(=O)n(C)c2=O)c(C)c1	14.9	-7.2	x	78.4*	-1.6	-20.1	-13.1	-7.1

Source: PubChem BioAssay (The Scripps Research Institute Molecular Screening Center)
